In PubChem BioAssay (Tox21):
Inconclusive results are not listed. Active and inactive are the calls of the source. Unless noted, calls come from the whole dose curve; as a rule, active = well fitted curve in the direction sought with a large enough effect in the repeat runs; inconclusive = weak or mixed curves; inactive = no such curve, though single readings can be large; an effect the other way counts as inactive or inconclusive.

Assays:
[1] = qHTS assay to identify small molecule antagonists of the peroxisome proliferator-activated receptor delta (PPARd) signaling pathway - cell viability counter screen (AID 743213); note: nearly all actives have a fitted effect of over 50% in size
Method in brief: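 Agonist-stimulated (L165041, 300 nM final) HEK293H PPARd UAS-bla cells are exposed to compounds for 17 h at 37 C, and ATP-based luminescence (CellTiter-Glo) from the same wells reports cytotoxicity.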

[2] = biological target: Peroxisome proliferator-activated receptor delta (Homo sapiens) (UniProt Q03181); assay: qHTS assay to identify small molecule antagonists of the peroxisome proliferator-activated receptor delta (PPARd) signaling pathway (AID 743215; active = well fitted inhibition curve with a large enough effect in the signal ratio in the repeat runs, not every such curve was filed as active; the % refers to the signal ratio; note: series mostly up to about 62 µM)
Method in brief: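 With L165041 present at 300 nM final, compounds were incubated 17 h at 37 C on PPARd UAS-bla HEK293H cells. A FRET-based beta-lactamase substrate was then applied for 2 h at room temperature and fluorescence intensity recorded.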

[3] = qHTS assay to identify small molecule agonists of the farnesoid-X-receptor (FXR) signaling pathway - cell viability counter screen (AID 743218); note: nearly all actives have a fitted effect of over 45% in size
Method in brief: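 After 16 h at 37 C with test compounds, FXR-bla HEK 293T cells were given LiveBLAzer B/G substrate for 2 h at RT and then CellTiter-Glo; luminescence was taken after 30 min.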

[4] = qHTS assay to identify small molecule antagonists of the farnesoid-X-receptor (FXR) signaling pathway - cell viability counter screen (AID 743221; active = well fitted cell-killing curve with a large enough effect in the repeat runs, not every such curve was filed as active; note: nearly all actives have a fitted effect of over 50% in size)
Method in brief: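 FXR-UAS-bla HEK 293T cells were treated with test compounds plus chenodeoxycholic acid (50 uM final) for 16 h at 37 C. Cell viability in the same wells was then read as CellTiter-Glo luminescence after 30 min at room temperature.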

[5] = biological target: Vitamin D3 receptor (Homo sapiens) (UniProt P11473); assay: qHTS assay to identify small molecule agonists of the vitamin D receptor (VDR) signaling pathway (AID 743222; calls by dose curve)
Method in brief: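 VDR-bla cells were seeded, left 4 h, treated with compounds in DMSO for 16 h, incubated 2 h at RT with B/G FRET substrate, and read for fluorescence.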

[6] = biological target: Vitamin D3 receptor (Homo sapiens) (UniProt P11473); assay: qHTS assay to identify small molecule antagonists of the vitamin D receptor (VDR) signaling pathway (AID 743223; active = well fitted inhibition curve with a large enough effect in the signal ratio in the repeat runs, not every such curve was filed as active; the % refers to the signal ratio)
Method in brief: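 VDR-bla cells were plated, incubated 4 h at 37C, then given compound and 1alpha,25-dihydroxyvitamin D3 (3 nM final). After 16 h at 37C, LiveBLAzer B/G FRET substrate was added for 2 h at room temperature and fluorescence read.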

[7] = qHTS assay to identify small molecule antagonists of the vitamin D receptor (VDR) signaling pathway - cell viability counter screen (AID 743225); note: nearly all actives have a fitted effect of over 50% in size
Method in brief: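 VDR-bla HEK 293T cells, 4 h pre-incubation at 37C, then compound plus 1-alpha,25-dihydroxyvitamin D3 (3 nM final) for 16 h. After the beta-lactamase FRET read, CellTiter-Glo was added to the same wells; luminescence after 30 min at room temperature.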

[8] = qHTS assay to identify small molecule agonists of the NFkB signaling pathway (AID 1159509; active = well fitted curve in the direction sought with a large enough effect in the signal ratio in the repeat runs, not every such curve was filed as active; the % refers to the signal ratio; note: series mostly up to about 61 µM)
Method in brief: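 NFkB-bla ME-180 cells with a beta-lactamase reporter under an NF-kB response element were plated overnight, treated with compounds in DMSO for 5 hr at 37 C, then loaded with FRET substrate for 1.5 hr at room temperature.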

[9] = qHTS assay to identify small molecule agonists of the NFkB signaling pathway - cell viability counter screen (AID 1159515; calls by dose curve; note: series mostly up to about 61 µM; nearly all actives have a fitted effect of over 55% in size)
Method in brief: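 5 hr compound treatment of NFkB-bla ME-180 cells (2,000/well, seeded overnight beforehand), followed by reporter substrate for 1.5 hr. CellTiter-Glo added afterward; luminescence after 30 min RT.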

[10] = qHTS assay to identify small molecule agonists of the endoplasmic reticulum stress response signaling pathway (AID 1159516; active = well fitted activation curve with a large enough effect in the signal ratio in the repeat runs, not every such curve was filed as active; the % refers to the signal ratio)
Method in brief: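 Reporter HeLa cells (ESRE-beta-lactamase) underwent 5 hr compound incubation at 37 C and 5% CO2 in quantitative HTS format. Detection followed 2 hr of FRET substrate loading at room temperature.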

[11] = qHTS assay to identify small molecule agonists of the endoplasmic reticulum stress response signaling pathway - cell viability counter screen (AID 1159517; calls by dose curve;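 note: HeLa cells carrying an ER stress response element beta-lactamase reporter; series mostly up to about 61 µM; nearly all actives have a fitted effect of over 50% in size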)
Method in brief: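 Counter-screen wells were identical to the reporter wells. Cells were plated at 1,500 per well and dosed for 5 hr, then read for luminescence 30 min after CellTiter-Glo addition.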

[12] = qHTS assay to identify small molecule antagonists of the retinoid-related orphan receptor gamma (ROR-gamma) signaling pathway - cell viability counter screen (AID 1159520); note: nearly all actives have a fitted effect of over 50% in size
Method in brief: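 Tet-on ROR gamma CHO cells were given compounds for 2 hr, then doxycycline hyclate at 1 uM final, and incubated 16 hr at 37 C. Viability was measured as ATP content by CellTiter-Glo luminescence.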

[13] = biological target: Nuclear receptor ROR-gamma (Homo sapiens) (UniProt P51449); assay: qHTS assay to identify small molecule antagonists of the retinoid-related orphan receptor gamma (ROR-gamma) signaling pathway (AID 1159521; note: nearly all actives have a fitted effect of over 50% in size; note: potency is the fitted concentration of half-maximal effect)
Method in brief: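 Tet-on RORγ CHO cells carrying a ROR response element–luciferase reporter were pretreated with compounds for 2 h, then induced with 1 uM (final) doxycycline hyclate for 16 h at 37 C. Antagonism was read as decreased ONE-Glo luminescence.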

[14] = qHTS assay to identify small molecule agonists of the AP-1 signaling pathway - cell viability counter screen (AID 1159525; calls by dose curve; note: nearly all actives have a fitted effect of over 55% in size)
Method in brief: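 AP-1-bla ME-180 cells in Opti-MEM with 0.5% dialyzed FBS, compound exposure 5 h at 37 C in 15-point titration. Viability read in the same wells as ATP content by CellTiter-Glo luminescence, normalised to tetra-n-octylammonium bromide and DMSO controls.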

[15] = qHTS assay to identify small molecule agonists of the AP-1 signaling pathway (AID 1159526; calls by dose curve)
[16] = qHTS assay to identify small molecule agonists of the RXR signaling pathway - cell viability counter screen (AID 1159529)
Method in brief: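 RXR-alpha-UAS-bla HEK 293T cells in medium with 2% charcoal-stripped FBS were preincubated 5 hr, then exposed to compounds for 16 hr at 37 C. Viability was read as CellTiter-Glo luminescence after 30 min at room temperature.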

[17] = biological target: Bile acid receptor (Homo sapiens) (UniProt Q96RI1); assay: qHTS assay to identify small molecule antagonists of the farnesoid-X-receptor (FXR) signaling pathway (AID 743217; active = well fitted inhibition curve with a large enough effect in the signal ratio in the repeat runs, not every such curve was filed as active; the % refers to the signal ratio)
Method in brief: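 In this cell-based antagonist screen, inhibition of CDCA-driven (50 uM final) UAS-beta-lactamase expression in HEK 293T cells was measured by FRET fluorescence following 16 h compound exposure at 37 °C.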

[18] = biological target: Bile acid receptor (Homo sapiens) (UniProt Q96RI1); assay: qHTS assay to identify small molecule agonists of the farnesoid-X-receptor (FXR) signaling pathway (AID 743220; active = well fitted activation curve with a large enough effect in the signal ratio in the repeat runs, not every such curve was filed as active; the % refers to the signal ratio)
Method in brief: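 Beta-lactamase reporter under UAS control in GeneBLAzer FXR HEK 293T cells (5000/well) measured with LiveBLAzer FRET substrate after 2 h at room temperature. Compound exposure lasted 16 h at 37C.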

[19] = qHTS assay to identify small molecule agonists of the vitamin D receptor (VDR) signaling pathway - cell viability counter screen (AID 743224)
Method in brief: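 Here cell health was gauged by luminescent ATP detection (CellTiter-Glo, 30 min RT) in VDR-bla cells that had been incubated with test compounds for 16 h at 37C and 5% CO2.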

Measured: Potency

Bile acid receptor (Homo sapiens), sequence (Q96RI1 whole entry, looked up): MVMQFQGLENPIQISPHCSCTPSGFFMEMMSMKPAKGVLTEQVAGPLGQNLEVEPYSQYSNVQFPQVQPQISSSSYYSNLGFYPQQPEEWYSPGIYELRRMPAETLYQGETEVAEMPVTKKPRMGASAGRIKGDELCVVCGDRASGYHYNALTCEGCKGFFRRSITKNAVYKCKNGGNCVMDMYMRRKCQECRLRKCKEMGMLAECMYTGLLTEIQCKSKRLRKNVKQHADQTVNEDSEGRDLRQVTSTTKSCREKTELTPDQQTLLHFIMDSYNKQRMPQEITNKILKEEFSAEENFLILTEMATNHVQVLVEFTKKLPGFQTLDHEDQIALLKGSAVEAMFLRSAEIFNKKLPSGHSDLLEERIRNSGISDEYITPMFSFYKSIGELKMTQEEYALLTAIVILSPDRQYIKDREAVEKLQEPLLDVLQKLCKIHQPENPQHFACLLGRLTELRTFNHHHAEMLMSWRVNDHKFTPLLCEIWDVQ
Peroxisome proliferator-activated receptor delta (Homo sapiens), sequence (Q03181 whole entry, looked up): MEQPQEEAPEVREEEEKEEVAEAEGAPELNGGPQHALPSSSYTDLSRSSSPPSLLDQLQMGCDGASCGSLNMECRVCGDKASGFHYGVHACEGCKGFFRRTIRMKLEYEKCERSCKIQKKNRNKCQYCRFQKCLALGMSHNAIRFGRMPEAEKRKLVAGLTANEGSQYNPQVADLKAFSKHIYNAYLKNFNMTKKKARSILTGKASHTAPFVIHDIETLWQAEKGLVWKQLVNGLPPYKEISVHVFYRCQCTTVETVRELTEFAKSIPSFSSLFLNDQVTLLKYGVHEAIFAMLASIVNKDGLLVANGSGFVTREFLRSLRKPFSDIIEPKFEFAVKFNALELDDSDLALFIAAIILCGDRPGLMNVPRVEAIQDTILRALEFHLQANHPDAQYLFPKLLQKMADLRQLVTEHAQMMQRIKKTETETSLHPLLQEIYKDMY
Vitamin D3 receptor (Homo sapiens), sequence (P11473 whole entry, looked up): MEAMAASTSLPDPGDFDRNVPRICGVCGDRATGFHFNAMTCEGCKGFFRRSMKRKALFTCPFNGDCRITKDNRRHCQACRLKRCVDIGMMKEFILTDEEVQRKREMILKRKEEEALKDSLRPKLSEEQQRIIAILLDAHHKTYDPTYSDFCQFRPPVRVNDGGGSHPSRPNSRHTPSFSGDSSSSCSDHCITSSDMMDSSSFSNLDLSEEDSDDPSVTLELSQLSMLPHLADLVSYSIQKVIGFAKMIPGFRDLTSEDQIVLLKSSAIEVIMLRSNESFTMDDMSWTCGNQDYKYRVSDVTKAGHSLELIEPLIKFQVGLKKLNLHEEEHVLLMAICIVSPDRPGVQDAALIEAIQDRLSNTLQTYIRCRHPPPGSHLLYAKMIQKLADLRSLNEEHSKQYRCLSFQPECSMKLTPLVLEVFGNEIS

COC(=O)c1cc(Cl)ccc1[N+](=O)[O-]
not listed: [17] | [18] | [19]
inactive: all other assays above

COc1ccc(/C=C/S(=O)(=O)NC(=O)c2ccc(C)cc2Cl)cc1
not listed: [5] | [6]
inactive: all other assays above

O=Cc1ccc(Cl)c([N+](=O)[O-])c1
active: [13] 54.5 µM
not listed: [6] | [17]
inactive: all other assays above

CCCCCCCCS
not listed: [4] | [6]
inactive: all other assays above

CNc1ccccc1
not listed: [17] | [18]
inactive: all other assays above

Clc1ccccc1-c1nc(-c2ccncc2)no1
not listed: [5] | [6]
inactive: all other assays above

O=C(O)c1ccc2cc(O)ccc2c1
not listed: [7]
inactive: all other assays above

C(/C=C/C=C/Nc1ccccc1)=Nc1ccccc1
inactive: all assays above
